Measured values as given in PubChem BioAssay (Tox21).
Inconclusive results are not listed. A call without a number means that no potency is given here. Active and inactive are the calls of the source. The call rests on the fitted dose curve; in most records, active means well fitted activation curve with a large enough effect in the signal ratio in the repeat runs (not every such curve was filed as active); inconclusive means weak or mixed curves, or effect the other way; inactive means no such curve, though single readings can be large or run the other way; the % refers to the signal ratio.

The molecules below were run against Glucocorticoid receptor (Homo sapiens) (UniProt P04150) (assay: qHTS assay to identify small molecule agonists of the glucocorticoid receptor (GR) signaling pathway (AID 720691)). Settings: GR-bla HeLa, beta-lactamase reporter ratio, 18 h; series mostly up to 62.4 µM.
Glucocorticoid receptor (Homo sapiens), sequence (P04150 whole entry, looked up): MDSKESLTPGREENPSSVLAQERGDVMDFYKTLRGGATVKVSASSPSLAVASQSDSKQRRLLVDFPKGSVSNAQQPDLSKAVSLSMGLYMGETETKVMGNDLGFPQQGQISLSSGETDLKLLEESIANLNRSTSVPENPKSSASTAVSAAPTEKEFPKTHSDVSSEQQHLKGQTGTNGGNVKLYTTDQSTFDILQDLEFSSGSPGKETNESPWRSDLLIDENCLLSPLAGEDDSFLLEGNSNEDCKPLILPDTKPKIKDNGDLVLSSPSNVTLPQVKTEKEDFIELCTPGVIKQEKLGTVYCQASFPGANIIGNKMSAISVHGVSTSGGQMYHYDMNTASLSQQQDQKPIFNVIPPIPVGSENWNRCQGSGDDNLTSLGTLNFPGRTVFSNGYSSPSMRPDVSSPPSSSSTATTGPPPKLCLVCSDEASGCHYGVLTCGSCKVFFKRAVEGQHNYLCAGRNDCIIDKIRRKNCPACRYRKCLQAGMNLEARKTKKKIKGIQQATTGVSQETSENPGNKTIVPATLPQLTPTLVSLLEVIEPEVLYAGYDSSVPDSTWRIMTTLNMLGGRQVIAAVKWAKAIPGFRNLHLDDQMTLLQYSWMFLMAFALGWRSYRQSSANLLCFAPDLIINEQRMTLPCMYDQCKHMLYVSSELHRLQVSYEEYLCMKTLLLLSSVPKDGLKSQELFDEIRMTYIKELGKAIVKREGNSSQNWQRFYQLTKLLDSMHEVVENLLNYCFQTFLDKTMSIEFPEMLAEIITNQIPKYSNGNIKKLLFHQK
Text: U.S. Tox21 Program National Center for Advancing Translational Sciences [NCATS] NIH Chemical Genomics Center [NCGC] U.S. Environmental Protection Agency [EPA] National Institutes of Environmental Health Sciences [NIEHS] National Toxicology Program [NTP] U.S. Food and Drug Administration [FDA] Tox21 Assay Overview: The Glucocorticoid receptor (GR) is one of the members of the nuclear receptor family of ligand-dependent transcription factors. GR plays a critical role in carbohydrate, protein and lipid metabolisms and programmed cell death. CellSensor GR-bla HeLa cell line (Invitrogen) contains a beta-lactamase reporter gene under the control of the glucocorticoid response element stably integrated into HeLa cells, a cervical cancer cell line that expresses glucocorticoid receptor. The activation of the reporter gene under culture conditions can be detected by fluorescence intensity. This cell line has been used to screen the Tox21 10K compound library and to identify the compounds that activate the GR signaling.
Tox21 Assay Protocol Summary: The GR-bla HeLa cells were dispensed at 1500 cells/6 ul/well in 1536-well black wall/clear bottom plates using a Multidrop Combi (ThermoFisher Scientific, Waltham, MA) dispenser. After the assay plates were incubated at a 37 C/5% CO2 incubator for 4 hours, 23 nL of compounds dissolved in DMSO, positive controls or DMSO only was transferred to the assay plate by a pintool station (Kalypsys, San Diego, CA). The plates were incubated at 37 C for 18 hours. After 1 uL of LiveBLAzerTM B/G FRET substrate was added using a Flying Reagent Dispenser (Aurora Discovery, San Diego, CA), the plates were incubated at room temperature for 2 hours, and fluorescence intensity was measured by an Envision plate reader (PerkinElmer, Shelton, CT).
Potency means the concentration at half of the fitted maximal effect.

| SMILES | Potency |
| --- | --- |
| CC/C=C\CC/C=C/CO | inactive |
| CCn1nc(C(=O)O)c(=O)c2cc3c(cc21)OCO3 | inactive |
| O=C(O)Cc1ccc(CCNS(=O)(=O)c2ccc(Cl)cc2)cc1 | inactive |
| COc1nc(N)nc2c1ncn2[C@@H]1O[C@H](CO)[C@@H](O)[C@@H]1O | inactive |
| NS(=O)(=O)c1ccc(C(=O)O)cc1 | inactive |
| CCN(CC)CCNC(=O)c1cc(S(C)(=O)=O)ccc1OC | inactive |
| O=c1cc(CO)occ1O | inactive |
| COC(=O)c1c(Cl)c(Cl)c(C(=O)OC)c(Cl)c1Cl | inactive |
| CC(C)CCCC(C)N (stereo not given) | inactive |
| CC(C)=CCCC(C)CC(=O)O (stereo not given) | inactive |
| NCCCNCCSP(=O)(O)O | inactive |
| CCOC(=O)c1c(C)n(C)c2ccc(O)cc12 | inactive |
| CN1C(=O)N(C)C(O)C1O (stereo not given) | inactive |
| CCCCCCCCCCCC | inactive |
| CCCCC/C=C\CCC=O | inactive |
| COC(=O)c1ccc(C)cc1C1=NC(C)(C(C)C)C(=O)N1 (stereo not given) | inactive |
| CC(C[N+](C)(C)C)OC(N)=O (stereo not given) | inactive |
| N=c1nc(N2CCCCC2)cc(N)n1O | inactive |
| CC(C)(C)c1nnc(NS(=O)(=O)c2ccccc2)s1 | inactive |
| O=C(O)c1ccccc1OP(=O)(O)O | inactive |

| SMILES | Potency |
| --- | --- |
| CCN1CCC[C@H]1CNC(=O)c1cc(S(N)(=O)=O)ccc1OC | inactive |
| O=C1CCCN1C1CCCCC1 | inactive |
| CC(=O)OCC(=O)[C@@]1(O)CCC2C3CCC4=CC(=O)CC[C@]4(C)C3[C@@H](O)C[C@@]21C (stereo not given in full) | 134 nM (active) |
| Cc1cc(O)cc2c1O[C@](C)(CCC[C@H](C)CCC[C@H](C)CCCC(C)C)CC2 | inactive |
| Cc1ccc(Cl)cc1Cl | inactive |
| CC(C)OC(=O)c1ccccc1 | inactive |
| CN1CCC(=C2c3ccccc3CC(=O)c3sccc32)CC1 | inactive |
| N#Cc1ccc(C2CCCc3cncn32)cc1 (stereo not given) | inactive |
| C=COCC1CCC(CO)CC1 (stereo not given) | inactive |
| N=C(N)c1ccc(OCCCOc2ccc(C(=N)N)cc2)cc1 | inactive |
| COC(=O)CCSCCC(=O)OC | inactive |
| CCCCCOC(=O)CCCCC | inactive |
| NC(=O)c1ccc([N+](=O)[O-])cc1 | inactive |
| CN(C)CCCN1c2ccccc2CCc2ccc(Cl)cc21 | inactive |
| Cn1cc(S(C)=O)c(=O)c2ccc(F)cc21 (stereo not given) | inactive |
| O=C1OC(=O)C2CCCCC12 (stereo not given) | inactive |
| CCOC(=O)c1ccc(C)cc1 | inactive |
| CCCN(CCC)CCc1cccc2c1CC(=O)N2 | inactive |
| CCc1ccc(O)c(OC)c1 | inactive |
| Nc1ccc(S(=O)(=O)Nc2ccnn2-c2ccccc2)cc1 | inactive |
